# Hit rate of the full screen: of about 110,000 compounds, about 40 (0.04%) were called active. Inconclusive results (about 22%) are left out. The sample as a whole holds a higher share of actives than the screen did. Unmarked numbers belong to inactive results. Calls follow the shape of the dose curve; as a rule, active = well fitted curve in the direction sought with a large enough effect in the signal ratio (not every such curve was filed as active); inconclusive = small, poorly fitted or top-dose-only effect, or a change in a side signal; inactive = flat fitted curve, though single readings scatter; the % refers to the signal ratio.
# Test: IkB Signaling
# Conditions: ABC-DLBCL IkBa-CBG/CBR dual luciferase ratio, 4 h; series mostly up to 57.1 µM; IkBa stabilization activation: at the top concentration
# Description: NIH Molecular Libraries Screening Centers Network [MLSCN]
# NIH Chemical Genomics Center [NCGC]
# Nuclear factor kappa-B (NF-kappa-B) plays an important role in normal B cell development and survival. Diffuse large B cell lymphoma (DLBCL) is the most commonly observed type of non-Hodgkin's lymphoma. Gene expression analysis has identified an activated B cell-like subtype of DLBCL (ABC-DLBCL) which expresses known NF-kappa-B target genes. […] However, targets upstream of IKK have been largely unexplored and so nodes upstream of IKK in the NF-kappa-B pathway remain untested due to the lack of chemical probes.
# A cell-sensor assay for I-kappa-B-alpha stabilization was developed with NIH investigator Dr. R. Eric Davis in Dr. Louis M. Staudt's laboratory. The assay uses green (CBG68) and red (CBR) emitting beetle luciferases [Chroma-Glo(TM) developed by Promega Corp.] where the green luciferase is fused to I-kappa-B-alpha and the red luciferase is present in its native state. Both luciferase genes are stably present in the OCI-Ly3 human ABC DLBCL cell line, but their expression is under the control of tetracycline-inducible promoters. Following the addition of doxycycline to induce expression of the luciferases, the green luminescence in control cultures rises only slowly because the CBG fusion partner I-kappa-B-alpha is targeted by IKK activity for rapid degradation. In contrast, green luminescence rises rapidly in the presence of proteasome inhibitors or IKK inhibitors. The rise in red luminescence of CBR is not affected by proteasome or IKK inhibitors, and serves as normalization for cell number and nonspecific effects. Compounds were screened as a concentration-titration series that ranged from 57 uM to 0.7 nM.
# NCGC Assay Protocol Summary:
# Cells were seeded in 1536-well plates at 5000 cells/3ul in IMDM medium containing 0.5% FBS, w/o phenol red, L-glutamine, 25 mM HEPES, 3 mg/ml sodium bicarbonate. After centrifugation for 1 min. at 1000 rpm, 23 nl of compounds or DMSO were delivered to each well using a pin tool. Then 1ul 80ng/ml doxycycline was dispensed into white solid 1536-well plates and the plates were incubated at 37C/5% C02 in a cell incubator for 4 hrs. Then 4 ul Chroma-Glo luminescent substrate mix (Promega) was added to each well. The plate was incubated at R.T. for 10-15 min. The plates were measured on a ViewLux plate reader for green luminescence (540/20 nm filter) and red luminescence (618/8 nm filter). The green and red luminescent signals were corrected for red and green luminescence filter overlap using previously determined filter calibration constants (determined using the procedure outlined in the Promega Technical Manual). The %Activity was determined from the ratio of corrected green/red luminescent values. Green luminescent and ratio %Activity was determined by normalizing to the difference in signal between basal cells (0% Activity) and cells incubated with 10 uM of the proteasome inhibitor MG-132 (100% Activity). Red luminescent %Activity was normalized to the difference between red luminesence in basal cells (0%Activity) and zero luminescence (-100% Activity).
# Concentration-response curves were fitted to the signals arising from the green luminescence (I-kappa-B-alpha-luciferase fusion; IkB-luc) and the red luminescence (unfused luciferase; luc) as well as the calculated ratio. The concentration-effect curves were then classified based on curve quality (r2), response magnitude and degree of measured activity. Compounds were then categorized based on their concentration-response curves for all three datasets (Ikb-luc, luc and ratio).
# Keywords: IKK, I-kappa-B, IkB, IkBa, cytotoxicity, luminescence, MLSMR, MLSCN, NIH Roadmap, qHTS, NCGC
row,SMILES,IkBa stabilization activation [%]
1,COc1ccccc1NC(=O)C1=C(C)Nc2ncnn2C1c1sccc1C (stereo unspecified),0.985
2,COc1ccc(CNc2nc(-c3ccc(Cl)cc3)cc(C(F)(F)F)n2)cc1,-1.22
3,COc1ccc(-c2nc3sc(CCNC(=O)C(C)(C)C)c(C)n3n2)cc1,-2.83
4,CC(C)OCCCn1c(SCC(=O)c2ccccc2)nc2c(sc3ccccc32)c1=O,-0.853
5,NC(=O)C1CCN(C(=O)c2cccc(NC(=O)c3nsc4ccccc34)c2)CC1,-1.38
6,COc1ccc(-c2nn(CC(=O)NC3CCCC3)c3c2cnc2ccc(F)cc23)cc1,-3.12
7,COc1ccc(Cl)cc1NC(=O)CSc1nc2ccccc2c2nc(-c3ccccc3)nn12,0.00394
8,CCC1CN(S(=O)(=O)c2cc(-c3cc(C)no3)ccc2C)c2cc(C)ccc2O1 (stereo unspecified),0.0798
9,COc1ccc(-c2onc(C)c2C)cc1S(=O)(=O)NCc1cccs1,-1.8
10,CCc1ccccc1OCCSc1nc(-c2cccs2)nc2cc(=O)[nH]n12,0.201
11,COc1cc(NC(=O)Cn2nc(-c3ccc(C)c(C)c3)ccc2=O)cc(OC)c1,-1.19
12,Cc1cccc(NC(=O)CSc2nc3c([nH]c4ccccc43)c(=O)n2-c2cc(C)cc(C)c2)c1,-1.03
13,CCOc1ccccc1CNC(=O)c1cnc2c(-c3ccc(OCC)c(OCC)c3)c(C)nn2c1C,-1.18
14,CCC(=O)N1CCc2cc(S(=O)(=O)NC(Cc3ccccc3)C(=O)NCc3ccccc3)ccc21 (stereo unspecified),0.67
15,Cc1ccc(Cn2c(CCCNC(=O)C3CCCCC3)nc3ccccc32)cc1,0.788
16,COc1ccccc1Cc1nc2ccccc2nc1SCC(=O)N1CCCc2ccccc21,0.565
17,COc1ccc(-c2nn3c(-c4ccc(OC)cc4)nnc3c3ccccc23)cc1,-0.528
18,COc1ccc(-n2c(C)nc3c(cnn3-c3ccc(F)cc3)c2=O)cc1,-2.95
19,CCOc1ccc(NC(=O)CCC(=O)N2CC(C)Oc3ccc(C)cc32)cc1 (stereo unspecified),0.778
20,Cc1cc2oc(C(=O)N(Cc3ccc(Cl)cc3)Cc3ccco3)c(C)c2cc1Cl,-1.24
21,CCCN(CCC)C(=O)C(Cc1ccccc1)NS(=O)(=O)c1ccc2c(c1)c(=O)n(C)c(=O)n2C (stereo unspecified),0.449
22,CCOC(=O)c1c(NC(=O)/C=C/c2ccc(OC)cc2)sc2c1CCC(C)C2 (stereo unspecified),1.01
23,CCS(=O)(=O)N1CCC(n2c(C)nc3cccnc32)CC1,0.706
24,CCn1cc(C(=O)N(C)Cc2ccccc2)c(=O)c2cc(S(=O)(=O)N3CCCCCC3)ccc21,1.18
25,CCOc1ccc(N(CC)S(=O)(=O)N2CCCC(C(=O)NCc3ccc(Cl)cc3)C2)cc1 (stereo unspecified),0.399
26,O=C(CS(=O)(=O)c1cccc2nsnc12)N1CCN(c2cccc(Cl)c2)CC1,0.629

# Reference: PubChem BioAssay AID445 (National Center for Advancing Translational Sciences (NCATS), 2006)
